# Results taken from PubChem BioAssay AID504332 (National Center for Advancing Translational Sciences (NCATS), 2011).
# Out of some 350,000 compounds screened, about 31,000 (8.9%) were called active. Inconclusive results (about 15%) are left out. Calls follow the shape of the dose curve; as a rule, active = well fitted inhibition curve with a large enough effect; inconclusive = small, poorly fitted or top-dose-only effect; inactive = no such curve, though single readings can be large or run the other way. What follows is part of a selection rich in actives, with near analogues and random picks from the rest.
# Target: Histone-lysine N-methyltransferase EHMT2 (Homo sapiens) (UniProt Q96KQ7)
# Sequence (Q96KQ7 913-1193 limits assumed): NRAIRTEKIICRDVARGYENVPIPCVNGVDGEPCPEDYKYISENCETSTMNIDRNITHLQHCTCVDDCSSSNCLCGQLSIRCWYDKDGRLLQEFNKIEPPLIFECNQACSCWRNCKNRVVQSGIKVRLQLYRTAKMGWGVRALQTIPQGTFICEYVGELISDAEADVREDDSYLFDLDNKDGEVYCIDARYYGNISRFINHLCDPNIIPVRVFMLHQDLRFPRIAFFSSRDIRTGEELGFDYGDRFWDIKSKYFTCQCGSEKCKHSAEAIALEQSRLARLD
# Test: qHTS Assay for Inhibitors of Histone Lysine Methyltransferase G9a; also: nearly all actives have a fitted effect of over 75% in size
# Conditions: G9a H3K9 monomethylation, AlphaScreen, 2 h; series mostly up to 59 µM; activity, negative = inhibition: at the top concentration
# In short: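 AlphaScreen read-out: biotin-H3K9 peptide (500 nM) methylation by 20 nM enzyme with 20 uM SAM, 2 h at room temperature after 15 min compound preincubation; anti-monomethyl H3K9 antibody plus donor/acceptor beads, 10 min dark.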
# % is scaled to controls: 0 for no effect and ±100 for the full control effect; potency is read from the fitted curve at half-maximal effect.
SMILES,"activity, negative = inhibition",Potency
O=C(c1ccccc1)N1CCN(c2ccc([N+](=O)[O-])c(NCc3ccco3)c2)CC1,44.5% [at 0.501 µM] (inactive),–
CCOC(=O)N1CCc2c(sc3c2C(=O)NC(c2ccccc2F)N3)C1 (stereo not drawn),0.769% (inactive),–
CSc1ccccc1NC(=O)c1cnc2sc(C)cn2c1=O,-1.35% (inactive),–
CCCCn1c(=S)[nH]c2ccccc2c1=O,25.5% (inactive),–
COc1ccc(Cl)cc1NC(=O)C(C)Sc1nc2c(c(=O)[nH]1)CCCC2 (stereo not drawn),-28.6% (inactive),–
O=C(Nc1cccc2ccccc12)N1CCN(Cc2ccc3c(c2)OCO3)CC1,2.38% [at 12.7 µM] (inactive),–
COc1cc2ccccc2cc1C(=O)Nc1ccc(NC(=O)c2cccs2)cc1,28.3% [at 102 µM] (inactive),–
O=C(CSc1ncnc2sccc12)N1CCN(C(=O)c2cccs2)CC1,14% [at 12.7 µM] (inactive),–
Cc1cc(NC(=O)c2cccc(N3C(=O)CCC3=O)c2)no1,12.5% [at 102 µM] (inactive),–
CCOc1ccc(NC(=O)Cn2c(C)ccc(C#N)c2=O)cc1,5.45% (inactive),–
Cc1ccc(NC(=O)C(=O)NCC(c2cccnc2)N2CCOCC2)cc1 (stereo not drawn),8.4% (inactive),–
COCCN1C(=O)C(=O)/C(=C(/O)c2ccc(S(=O)(=O)N3CCOCC3)cc2)C1c1ccc(O)c(OC)c1 (stereo not drawn),-19.1% [at 102 µM] (inactive),–
Cc1cc(NC(=O)CCN2CCN(Cc3ccccc3)CC2)ccc1Br,–,44.7 µM (active)
COc1ccccc1Cn1c(=S)[nH]c2cc(C(=O)N3CCN(C)CC3)ccc2c1=O,19.2% (inactive),–
O=C(Nc1nc2c(F)cc(F)cc2s1)C1COc2ccccc2O1 (stereo not drawn),-9.43% [at 102 µM] (inactive),–
Cn1c(C(=O)NCCCN2CCN(c3cccc(Cl)c3)CC2)cc2c(=O)n(C)c3ccccc3c21,–,7.94 µM (active)
Cc1cccc(NC(=O)c2cccc(C(=O)Nc3cccc(C)c3C)n2)c1C,–,50.1 µM (active)
CCOC(=O)c1ccc(NC(=S)Nc2cc(C)cc(C)n2)cc1,10.3% [at 102 µM] (inactive),–
CCCCn1c(SCC(=O)N2CCCC2=O)nc2cc(S(N)(=O)=O)ccc21,76.1% [at 2.33 µM] (inactive),–
CCCn1nc(C(=O)NNC(=O)CCOc2ccccc2OCC)c2ccccc2c1=O,-3.32% [at 102 µM] (inactive),–
CN(C)S(=O)(=O)c1cccc(NC(=O)COC(=O)/C=C/c2cccs2)c1,6.05% [at 102 µM] (inactive),–
CCOC(=O)Cn1c(=O)n(Cc2ccc(OC)cc2)c(=O)c2cccnc21,22.4% [at 102 µM] (inactive),–
CCn1c2ccc(F)cc2c2nnc(SCCN3CCOCC3)nc21,–,44.7 µM (active)
CC1Cc2ccccc2N1C(=O)CSc1nnc(-c2ccc(S(=O)(=O)N3CCCC3)cc2)n1C (stereo not drawn),-19.1% (inactive),–
Cc1ccnc(-n2sc3ccccc3c2=O)n1,–,1 µM (active)

SMILES,"activity, negative = inhibition",Potency
CC(=O)N1CCCc2ccc(NS(=O)(=O)c3ccc(F)cc3F)cc21,-4.23% [at 12.7 µM] (inactive),–
CCOc1ccc(-c2cc3c(=O)n(CC(=O)NCc4ccc(OC)cc4)ccn3n2)cc1,0.34% [at 12.7 µM] (inactive),–
Cc1ccc(N2C(=O)CC(Nc3cccc4ccccc34)C2=O)cc1 (stereo not drawn),–,14.1 µM (active)
CC(C)=C1C2CCC1C1C(=O)N(NC(=O)c3ccco3)C(=O)C21 (stereo not drawn),6.86% [at 102 µM] (inactive),–
CN(Cc1cccc2ncccc12)C(=O)CC1C(=O)NCCN1Cc1ccc(F)cc1 (stereo not drawn),–,44.7 µM (active)
CCCCn1c(N)c(N(CCOC)C(=O)CSCC(=O)Nc2cccc(C)c2)c(=O)[nH]c1=O,13.6% (inactive),–
COC(=O)c1cnn(-c2ccc(C(=O)Nc3ccc(OC(F)(F)F)cc3)cc2)c1N,5.03% (inactive),–
O=C(NC1CCCC1)C(c1ccco1)N(C(=O)c1ccco1)c1ccc(F)cc1 (stereo not drawn),-10.7% [at 102 µM] (inactive),–
CC(CCN1CCN=C1N(C)C)c1ccccc1 (stereo not drawn),11.1% [at 2.33 µM] (inactive),–
CC1CCC(N2CC(=O)N(CCC3=CCCCC3)C(c3ccc(F)cc3)C2=O)CC1 (stereo not drawn),8.16% (inactive),–
Cc1c(-c2ccccc2)cn2c1-c1ccc(C)n1CC2,–,44.7 µM (active)
COCCNC(=O)CSc1nc(-c2ccccc2)[nH]c1-c1ccc(C)cc1,-23.6% (inactive),–
COCCNC(=O)c1ccc2nc(Cc3ccc(OC)c(OC)c3)oc2c1,42.5% [at 102 µM] (inactive),–
CCOC(=O)N1CCN(C(=O)C2CCN(Cc3ccc(OC)cc3OC)CC2)CC1,–,7.94 µM (active)
O=C(c1ccccc1)c1ccc(OCC(O)CN2CCCC2)cc1 (stereo not drawn),-37.2% [at 102 µM] (inactive),–
CCOc1cccc(NC(=O)c2ccc(F)c(S(=O)(=O)N(CC)c3cccc(C)c3)c2)c1,16.5% (inactive),–
Nc1ccc2nc3c(=O)[nH]c(=S)[nH]c3nc2c1,–,10 µM (active)
CC(C)c1ccc(NC(=O)CN(C)S(=O)(=O)c2ccc3c(c2)c(=O)n(C)c(=O)n3C)cc1,-40.7% (inactive),–
CCc1nc2cccnc2n1-c1ccc(C(=O)O)cc1,–,35.5 µM (active)
CCn1c(-c2ccncc2)n[nH]c1=S,-114% [at 102 µM] (inactive),–
COc1ccccc1-c1sc2ccccc2c1-c1ccc(Br)nc1,-0.161% [at 0.501 µM] (inactive),–
CCOc1cc(C(=O)Nc2nnc3n2CCS3)cc(OCC)c1OCC,35.3% (inactive),–
CCC(=O)N1CCc2cc(S(=O)(=O)NC(C(=O)Nc3ccc(C(C)=O)cc3)C(C)C)ccc21 (stereo not drawn),1.46% (inactive),–
CC(NC(=O)c1ccccc1SCC(=O)N1CCCC1)c1ccccc1 (stereo not drawn),-21.2% [at 102 µM] (inactive),–
CCOC(=O)c1cc2c(=O)n3ccccc3nc2n(CC2CCCO2)c1=NC(=O)c1ccc(C(C)(C)C)cc1 (stereo not drawn),7.45% (inactive),–

SMILES,"activity, negative = inhibition",Potency
Cc1cc(C)cc(N)c1,2.02% [at 0.501 µM] (inactive),–
O=C(O)c1ccc(Cn2c(=S)[nH]c3cc(Cl)ccc3c2=O)cc1,–,39.8 µM (active)
CCc1nc(N2CCN(c3nc(C)cc(C)n3)CC2)c2oc3ccccc3c2n1,2.59% [at 2.33 µM] (inactive),–
O=C(NCCCO)C(=O)Nc1c2c(nn1-c1ccccc1)CSC2,–,10 µM (active)
COc1ccc([C@H]2CC(=O)C=C(/C=C/c3ccccc3)C2)cc1,-12.4% [at 2.33 µM] (inactive),–
COc1ccc(CCNC(=O)c2cnc3sc(N4CCCCCC4)nn3c2=O)cc1OC,11.6% (inactive),–
Cc1ccc(S(=O)(=O)N(C)CC(=O)NCC(c2ccc(F)cc2)N2CCOCC2)cc1 (stereo not drawn),19.1% [at 12.7 µM] (inactive),–
CCn1c2c(c(=O)n3ncc(C(=O)N4CCN(c5ccccc5)CC4)c13)CN(Cc1ccc(OC)cc1)CC2,-14% (inactive),–
O=S(=O)(c1ccc2nc(NCc3ccccc3Cl)ccc2c1)N1CCCCC1,–,7.94 µM (active)
Cc1ccc(C)c(S(=O)(=O)c2nnn3c2nc(N2CCOCC2)c2sccc23)c1,13.3% (inactive),–
O=c1ccnc(Nc2ccc(Cl)cc2)[nH]1,1.74% [at 102 µM] (inactive),–
COc1cc(OC)c(OC)cc1/C=C/c1nc2ccccc2c(=O)n1-c1ccc(Br)c(C)c1,-42.8% (inactive),–
COc1ccccc1-n1nnnc1SCC(=O)NC(=O)Cc1ccccc1,17.7% [at 2.33 µM] (inactive),–
COc1cccc(C(=O)NC(=O)Nc2ccc(-c3cc(C(F)(F)F)nn3-c3ccccc3)cc2)c1,11.4% (inactive),–
Cc1ccc(SCC(=O)Nc2ccc3oc(-c4ccccc4F)nc3c2)cc1,6.8% (inactive),–
CCOC(=O)c1c(NC(=O)CSc2nnc(C)c(=O)[nH]2)sc2c1CCC2,-30.7% (inactive),–
C=C1c2cc(CC)ccc2NC(=O)N1c1ccc(C)cc1,–,11.2 µM (active)
CCOC(=O)c1ccc(NC(=O)CSc2nc3c([nH]c4ccccc43)c(=O)n2C)cc1,4.03% (inactive),–
COc1ccc(CNC(=O)C2=Cc3cccc(OC)c3OC2)cc1OC,13.3% (inactive),–
COc1ccc2c(c1)[C@H]1[C@H](CO2)[C@H](c2ccccc2)[C@]2(C)C(=O)Nc3cc(F)c(F)cc3C(=O)N12,5.78% [at 2.33 µM] (inactive),–
Cc1ccc(-c2cc(-c3coc4ccccc4c3=O)c3c(n2)-c2cc(Cl)ccc2OC3)cc1,-32.2% (inactive),–
Cc1cccc(-c2oc3ccc(-c4ccc5c(c4)OCO5)cc3c2C#Cc2cncn2C)c1,7.97% [at 0.501 µM] (inactive),–
COc1ccc(NC(=S)N2CCCC(CO)C2)c(OC)c1 (stereo not drawn),-13.8% [at 102 µM] (inactive),–
O=C(N/N=C\C1CC=CCC1)c1ccc(Br)o1 (stereo not drawn),11.4% [at 102 µM] (inactive),–
O=C1C=C(c2cccc(Cl)c2)C[C@@H](c2ccc(F)cc2)C1,6.54% [at 0.501 µM] (inactive),–

SMILES,"activity, negative = inhibition",Potency
CCOc1ccc(CNCCSc2nnnn2C)cc1,-3.51% (inactive),–
COc1ccccc1N1CCN(C(=O)c2cc(=O)c3cc(C)cc(C)c3o2)CC1,-10.5% [at 2.33 µM] (inactive),–
COc1cc(C(=O)Nc2ccc(OCc3cc(=O)n4cc(C)sc4n3)cc2)cc(OC)c1OC,-3.43% (inactive),–
O=C(O)c1cc([N+](=O)[O-])c(Nc2cccc3ccccc23)c([N+](=O)[O-])c1,–,44.7 µM (active)
COc1ccc(S(=O)(=O)N2CCN(c3ccc(F)cc3)CC2)cc1-c1noc(C)n1,6.56% (inactive),–
CCOC(=O)N1CCN(C(=O)C(=O)Nc2sc3c(c2C#N)CC(C)(C)OC3)CC1,–,12.6 µM (active)
Cc1ccc(C)c(S(=O)(=O)N2CCN(CC(=O)Nc3ccc([N+](=O)[O-])cc3)CC2)c1,-2.86% (inactive),–
Cc1nn2c3ccccc3nc2n(C)c1=O,19.5% (inactive),–
CCC(C)Nc1oc(-c2ccc(COc3ccc(Cl)cc3)o2)nc1C#N (stereo not drawn),-37.3% (inactive),–
O=C(COC(=O)c1cc(S(=O)(=O)N2CCOCC2)ccc1Cl)NCCc1ccccc1,-2.95% [at 12.7 µM] (inactive),–
Cc1ccc(C(=O)OCC(=O)NCc2cc(C)c(O)c(C)c2)cc1S(=O)(=O)N1CCCCC1,5% (inactive),–
Cc1cccc(N2CC(C(=O)Nc3ccccc3N3CCCC3)CC2=O)c1C (stereo not drawn),–,70.8 µM (active)
CCOCc1nnc(NC(=O)CCS(=O)(=O)Cc2ccccc2)s1,–,79.4 µM (active)
CCn1cc(C(=O)N2CCN(c3cc(C)ccc3C)CC2)c(=O)c2cc(S(=O)(=O)N(C)C3CCCCC3)ccc21,-33.5% (inactive),–
Cc1ccc(-c2nnc(SCc3ccccc3C)o2)cc1,63.6% (inactive),–
CC(Sc1cccc[n+]1[O-])C(=O)Nc1cccc(S(=O)(=O)N2CCOCC2)c1 (stereo not drawn),–,8.91 µM (active)
COc1ccc(N(Cc2cc3ccc(C)cc3[nH]c2=O)S(=O)(=O)c2ccccc2)cc1,13.9% [at 102 µM] (inactive),–
COC(=O)[C@H](Cc1ccccc1)NC(=O)N1CC(C)OC(C)C1 (stereo partly drawn),10.9% [at 102 µM] (inactive),–
Cc1oc2ncnc(N3CCOCC3)c2c1C(=O)NCCc1ccccc1,-7.19% (inactive),–
Cc1ccc(S(=O)(=O)N2CCC(C(=O)NCCC3=CCCCC3)CC2)cc1C,15.2% [at 0.501 µM] (inactive),–
NS(=O)(=O)c1ccc(CCNc2nc(C(F)(F)F)nc3ccccc23)cc1,–,70.8 µM (active)
CC1=C(C(=O)Nc2ccccc2)C(c2cccs2)C(C#N)=C(SCC#N)N1 (stereo not drawn),–,12.6 µM (active)
COc1ccc(NS(=O)(=O)c2ccc(NC(C)=O)cc2)cc1OC,-48.3% (inactive),–
